A selection: hits, their analogues and other compounds. The true share with any hit is near 3.1%.
PP1 inh: counter-screen for PP5 inhibitors: inhibitors of human PP1-alpha; P62136; purified PP1alpha, OMFP fluorescence; inhibition, % at 6.7 µM; 0.9% of 320,000 active;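 active = inhibition above the mean inhibition of all tested compounds plus 3 SD, computed separately for each screening campaign, cut at about 15% in these data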
CSC inhib: cancer stem cell inhibition | inhibition, % at 7.5 µM | cancer stem cell-like cells viability, luminescence | 1.1% of 300,000 active; in the data active = inhibition above about 75%; inconclusive = no clear call, values can overlap the other calls; tested in HMLE shEcad cells
SKKanGAS inh: inhibitors of SKKanGAS S. pyogenes growth in kanamycin (SK-promoter or general growth effect); inhibition, % at 7.5 µM; AID 1662; 1.3% of 300,000 active; BacTiter-Glo, 6 h;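 active = mean replicate score, as percent of positive control median, at least 50; inconclusive = mean below 50 but one replicate at or above 50; inactive = mean and every replicate below 50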;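 also: strain carries kanamycin resistance gene driven by streptokinase promoter and grows in 40 µg/ml kanamycin; loss of luminescence reflects streptokinase promoter inhibition or plain growth inhibition; 0% = median of DMSO wells and 100% = positive control at its reference dose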
PP5 primary: inhibitors of human protein phosphatase 5 (PP5) | 0.18% of 320,000 active | inhibition, % at 6.7 µM | purified PP5c, OMFP substrate fluorescence | AID 1987;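 active = inhibition above the campaign's mean inhibition across all tested compounds plus 3 SD, cut at about 9.5% in these data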;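 also: 0% = DMSO only and 100% = 100 µM cantharidin control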
Target sequence (P53041 whole entry, looked up): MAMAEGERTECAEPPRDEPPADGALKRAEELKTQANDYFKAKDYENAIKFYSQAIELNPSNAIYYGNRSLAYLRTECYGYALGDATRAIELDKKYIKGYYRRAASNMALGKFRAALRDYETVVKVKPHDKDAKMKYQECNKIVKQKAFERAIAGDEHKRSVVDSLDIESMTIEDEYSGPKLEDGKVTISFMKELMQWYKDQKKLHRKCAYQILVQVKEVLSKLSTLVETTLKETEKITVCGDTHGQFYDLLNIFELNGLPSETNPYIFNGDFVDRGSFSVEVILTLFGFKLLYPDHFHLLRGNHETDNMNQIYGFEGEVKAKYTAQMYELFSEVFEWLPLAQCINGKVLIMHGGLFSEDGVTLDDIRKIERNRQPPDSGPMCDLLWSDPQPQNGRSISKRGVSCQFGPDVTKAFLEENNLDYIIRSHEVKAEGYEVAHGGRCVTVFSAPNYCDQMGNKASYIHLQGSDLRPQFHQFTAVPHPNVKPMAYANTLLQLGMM
Beta apoptosis: beta cell apoptosis inhibition; INS-1E cytokine-induced death, ATP luminescence, 48 h; percent of positive-control rescue, neutral wells zero; protection from apoptosis, % (test concentration not listed); 0.8% of 300,000 active; AID 435005;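 active = Every replicate reaches about 75%, or at least half do and their mean reaches it too, limit read from the data; inconclusive = At least half of replicates reach the limit but their mean does not; inactive = Under half of replicates reach the limit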;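 also: 0% = cytokine-treated negative control wells and 100% = positive control rescue; higher means more ATP so stronger rescue from cytokine killing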
PP1 confirm: confirmation of human PP1 phosphatase inhibitors; AID 2358; 52% of 1,900 active; shares compounds with PP1 inh; inhibition, % at 6.7 µM; purified PP1alpha, OMFP substrate fluorescence;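 active = mean PP1 inhibition above a set limit taken from the earlier primary screen, cut at about 15% in these data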
PP5 counter: inhibits human PP5 phosphatase in PP1 counter-screen. shares compounds with PP1 inh. purified PP5c, OMFP fluorescence. inhibition, % at 6.7 µM. 4% of 1,900 active;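 active = mean PP5 inhibition over triplicate wells above about 9.5% taken from the earlier PP1 screen, limit read from the data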
* hit, by the source's call.

Results for Cc1cc(C(=O)N2CCN(c3ccc(F)cc3)CC2)on1 ?
PP1 inh: -2; CSC inhib: 3; SKKanGAS inh: -5; PP5 primary: -1; Beta apoptosis: 2

Results for O=C1COc2ccc(C(=O)COC(=O)/C=C/c3ccc(Br)o3)cc2N1 ?
PP1 inh: 22*; CSC inhib: -2; SKKanGAS inh: -7; PP5 primary: 1; PP1 confirm: 26*; PP5 counter: -1

How did CCOCCCNC(=S)N1CCC(NC(=O)C23CC4CC(CC(C4)C2)C3)CC1 do in these assays?
PP1 inh: -3; CSC inhib: -14; SKKanGAS inh: 0; PP5 primary: 0; Beta apoptosis: -6

How did CC1=C(C(=O)Nc2ccccc2C)C2(CCCC2)C(C(N)=O)C(=O)N1 (stereo not given) do in these assays?
PP1 inh: 26*; CSC inhib: -12; SKKanGAS inh: 4; PP5 primary: -3; Beta apoptosis: -3; PP1 confirm: -5; PP5 counter: -6

What do the screens show for `CN(c1ccccc1)c1ncccn1`?
PP1 inh: -1; CSC inhib: -12; SKKanGAS inh: -4; PP5 primary: 2; Beta apoptosis: 2

What do the screens show for `Cc1nnc(SCC(=O)Nc2nc(-c3ccc(F)cc3)cs2)[nH]c1=O`?
PP1 inh: 1; CSC inhib: -6; SKKanGAS inh: 1; PP5 primary: 0; Beta apoptosis: -4

How did CC(CCC(=O)O)C1CC[C@@]2(C)C3C(=O)CC4C(C)(C)C(O)CC[C@]4(C)C3C(=O)C[C@]12C (stereo not given in full) do in these assays?
PP1 inh: 1; CSC inhib: -4; SKKanGAS inh: 7; PP5 primary: 0; Beta apoptosis: -1

Results for CSc1c(CC(=O)Nc2ccccc2C(F)(F)F)n(Cc2ccccc2)c2ccccc12 ?
PP1 inh: -4; CSC inhib: 6; SKKanGAS inh: -5; PP5 primary: 0; Beta apoptosis: 11

How did COc1ccc(Nc2cc(C)nc(NCc3ccccc3)n2)cc1 do in these assays?
PP1 inh: 10; CSC inhib: 34; SKKanGAS inh: 7; PP5 primary: 5; Beta apoptosis: 60

What do the screens show for `c1ccc(-c2cn(-c3ccccc3)c3[n+]2CCCS3)cc1`?
PP1 inh: -4; CSC inhib: -1; SKKanGAS inh: 2; PP5 primary: 1; Beta apoptosis: 23

How did CSc1nnc(N2C(=O)C(O)=C(C(=O)c3ccc(C)o3)C2c2ccc(C)cc2)s1 (stereo not given) do in these assays?
PP1 inh: 30*; CSC inhib: -4; SKKanGAS inh: 3; PP5 primary: 2; Beta apoptosis: 7; PP1 confirm: 25*; PP5 counter: -2

Results for NC(=O)CC(NC(=O)Cc1ccc(Br)cc1)c1ccc(NCCOc2ccccc2)c([N+](=O)[O-])c1 (stereo not given) ?
PP1 inh: 20*; CSC inhib: 3; SKKanGAS inh: 0; PP5 primary: 1; Beta apoptosis: -5; PP1 confirm: 26*; PP5 counter: -4

What do the screens show for `Cn1c(=O)c(C(=O)NNC(=O)c2ccccc2Br)c(O)c2ccccc21`?
PP1 inh: 20*; CSC inhib: -1; SKKanGAS inh: 75*; PP5 primary: 1; Beta apoptosis: 5; PP1 confirm: 15; PP5 counter: -3

Results for Cc1ccc(S(=O)(=O)N2CCOCC2)cc1NC(=O)COC(=O)c1ccc(Br)cc1 ?
Beta apoptosis: 4

What do the screens show for `C#CCOCCOCCOCCNc1nc(N2CCN(C(=O)CCCCCCCCCCNC(=O)[C@@H](CCSC)n3cc(CCO)nn3)CC2)nc(N2CCN(C(=O)CCCCCCCCCCNC(=O)[C@H](CCC(=O)O)n3cc(CCCCCN)nn3)CC2)n1`?
PP1 inh: 18*; CSC inhib: -9; PP5 primary: 3; Beta apoptosis: -16; PP1 confirm: 37*; PP5 counter: 4

What do the screens show for `CCC1Nc2ncnc(N3CCN(c4ccccn4)CC3)c2N(Cc2ccc(Cl)cc2)C1=O` (stereo not given)?
PP1 inh: 3; CSC inhib: -1; SKKanGAS inh: 8; PP5 primary: 0; Beta apoptosis: 0

Results for Cc1ccc(C2C(/C=C3/SC(=S)NC3=O)=C(c3cccs3)Oc3ccccc32)cc1 (stereo not given) ?
PP1 inh: 31*; CSC inhib: 108*; SKKanGAS inh: 113*; PP5 primary: 3; Beta apoptosis: 18; PP1 confirm: 22*; PP5 counter: -6

Results for CN1CCN(C(c2ccc(Cl)cc2)c2cc(Cl)c3cccnc3c2O)CC1 (stereo not given) ?
PP1 inh: 22*; CSC inhib: -16; SKKanGAS inh: 101*; PP5 primary: 2; Beta apoptosis: 68; PP1 confirm: -3; PP5 counter: 1

How did CC(=O)Oc1ccc(-c2ccc(C(=O)NCCc3ccc(S(N)(=O)=O)cc3)cc2)cc1 do in these assays?
PP1 inh: 24*; CSC inhib: 29; SKKanGAS inh: -3; PP5 primary: -2; Beta apoptosis: 2; PP1 confirm: 18*; PP5 counter: -2

What do the screens show for `CCN1CCN(C(=O)/C(=C/c2ccco2)NC(=O)c2ccccc2)CC1`?
PP1 inh: -1; CSC inhib: -9; SKKanGAS inh: -4; PP5 primary: 1; Beta apoptosis: -14

How did N#Cc1c(SCC(=O)Nc2nccs2)sc2c(O)cc(=O)[nH]c12 do in these assays?
PP1 inh: 26*; CSC inhib: -3; SKKanGAS inh: 16; PP5 primary: 1; Beta apoptosis: -1; PP1 confirm: 1; PP5 counter: -3

Results for CCC(C)(C)c1ccc(OCCCC[n+]2cccc(C)c2C)c(C(C)(C)CC)c1 ?
PP1 inh: 20*; CSC inhib: 135*; SKKanGAS inh: 15; PP5 primary: 2; Beta apoptosis: 117*; PP1 confirm: -3; PP5 counter: 1

What do the screens show for `COc1cc(C2C(C(=O)c3ccco3)=C(O)C(=O)N2Cc2ccccc2)ccc1O` (stereo not given)?
PP1 inh: 1; SKKanGAS inh: -2; PP5 primary: 0; Beta apoptosis: 3

How did O=C(Nc1nc(-c2ccccc2)cs1)C1COc2ccccc2O1 (stereo not given) do in these assays?
PP1 inh: 0; CSC inhib: -8; SKKanGAS inh: 8; PP5 primary: 2; Beta apoptosis: -3

Results for CNC[C@H](Cc1ccccc1)NC[C@@H](Cc1cccc2ccccc12)NCCc1ccc(C)cc1 ?
PP1 inh: 20*; CSC inhib: 108*; SKKanGAS inh: 94*; PP5 primary: 6; Beta apoptosis: 107*; PP1 confirm: -6; PP5 counter: 1

What do the screens show for `COc1cccc(/C=C/c2ccc3cccc(O)c3n2)c1`?
PP1 inh: 19*; CSC inhib: 41; SKKanGAS inh: 98*; PP5 primary: 0; Beta apoptosis: 50; PP1 confirm: 19*; PP5 counter: -1

Results for CCC(=O)NC(c1ccc(C)cc1)c1cc([N+](=O)[O-])c2cccnc2c1O (stereo not given) ?
PP1 inh: 39*; CSC inhib: 100*; SKKanGAS inh: 87*; PP5 primary: 1; Beta apoptosis: 83*; PP1 confirm: 12; PP5 counter: 12*

Compound activity as filed in PubChem.
